From PubChem BioAssay (NCI) come the findings set out here.

Holding throughout (experiment): NCI-60 one-dose screen, 48 h (100 = growth as untreated, 0 = no growth, -100 = all killed)
Settings in all cases: 10 µM

Assay [1] concerns SK-MEL-2 melanoma.
The subject of assay [2] is EKVX NSCLC.
Assay [3] relates to UO-31 renal.
The test system of assay [4] is TK-10 renal.
For assay [5], the system named is ACHN renal.
Assay [6] has as its system CAKI-1 renal.
Assay [7] deals with A498 renal.
The subject of assay [8] is CCRF-CEM leukemia.
The subject of assay [9] is MOLT-4 leukemia.
Assay [10] deals with SR leukemia.
For assay [11], the system named is RPMI-8226 leukemia.
Assay [12] concerns OVCAR-8 ovarian.
Assay [13] concerns OVCAR-5 ovarian.
In assay [14] the test system is SK-OV-3 ovarian.
For assay [15], the system named is IGROV1 ovarian.
Assay [16] concerns OVCAR-3 ovarian.
Assay [17] has as its system HS 578T breast.
Assay [18] concerns NCI/ADR-RES ovarian.
Assay [19] deals with SN12C renal.
Assay [20] has as its system OVCAR-4 ovarian.

Compounds without any hit were thinned out: in the full panel of roughly 83,000, 20% have a hit.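 Results are percent growth after 48 hours of single-concentration exposure. 100 means growth as in untreated cells, lower positive values show inhibition; negative values down to -100 show cell death.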 Unmarked numbers belong to inactive results. Active and inactive are the calls of the source. How the source made its calls: active means growth percent below 10; inactive means the rest.

Regarding `c1ccc2c(c1)Cc1ccccc1N2CCN1CCCCC1`, the growth in assay [1] is 97%; in assay [2], 101%; in assay [3], 83.8%; in assay [4] it was 104%; in assay [5] it was 89.6%; in assay [6], 90.7%. The growth in assay [7] was 107%; in assay [8], 98.7%; in assay [9] it was 83.3%; in [10], 94.1%; in assay [11], 87.2%; in assay [12], 91.2%. For the same compound, the growth in [13] is 96.6%; in assay [14], 88.8%; in assay [15], 83.5%; in assay [16], 108%; in assay [17], 113%; in [18], 88.5%.

With `O=[N+]([O-])c1ccc(/C(=C/c2ccccc2)[n+]2ccccc2)cc1`, the growth in assay [1] is 125%; in [19], 101%; in assay [3], 100%; in assay [4], 114%; in assay [5], 107%; in assay [6], 111%. Also, the growth in assay [7] was 101%; in assay [8] it was 89.9%; in assay [9] it was 105%; in [10], 102%; in [11], 98.3%; in assay [12], 97%. In addition, the growth in assay [13] is 98%; in assay [14] it was 119%; in assay [15] it was 109%; in [16], 127%; in assay [18], 116%.

`O=C1CC(SC(=S)C2CCCC2=O)C(=O)N1` (configuration not stated): the growth in [1] was 96.9%; in assay [19], 99.3%; in assay [3], 92.3%; in assay [4], 108%; in [5] it was 103%; in [6], 102%. The growth was 100% in assay [7]; 101% in [8]; 96.5% in assay [9]; 89.9% in [10]; 100% in assay [11]; 96.3% in assay [12]. Besides, the growth in assay [13] is 109%; in [20] it was 106%; in [14], 105%; in assay [16], 109%; in assay [17], 104%; in assay [18] it was 104%.

For the compound `CC1CCCC(C(=O)O)C1C(=O)O` (configuration not stated), the growth in [1] was 93.4%; in assay [2], 95.4%; in assay [3], 92.7%; in [4], 93.8%; in assay [5], 105%; in assay [6], 97.2%. The growth in assay [7] is 95.8%; in assay [8], 99.3%; in assay [9], 77.6%; in [10], 98.9%; in assay [11], 94.1%; in [13] it was 99.8%. The growth was 103% in assay [20]; 90.4% in assay [14]; 106% in [15]; 110% in [16]; 95.4% in assay [17]; 102% in [18].

As for `Clc1ccc(Cc2ccncc2)cc1`, the growth in assay [1] was 121%; in assay [2], 101%; in [19] it was 95.4%; in [4], 130%; in [6], 130%; in assay [7] it was 104%. For the same compound, the growth in assay [8] is 104%; in [9], 114%; in assay [10], 97.6%; in assay [11], 109%; in assay [12], 99%; in assay [14] it was 113%. The growth in assay [16] was 110%; in assay [17], 105%; in [18], 108%.

With `Cc1ccc(-c2c3c(N)nc(-c4cccnc4)nc3nc3c2c(C)nn3-c2ccccc2)cc1`, the growth in assay [1] was 61.6%; in [19], 82.8%; in assay [3], 65.8%; in assay [4] it was 94.6%; in assay [5] it was 40%; in assay [6] it was 83.6%. Also, the growth is 74.8% in [7]; 93.6% in [9]; 82.5% in [10]; 81.2% in [11]; 82% in assay [12]; 90.8% in assay [13]. Also, the growth in assay [20] was 50.8%; in assay [14], 66.2%; in [15], 103%; in assay [16] it was 104%; in [17], 72%; in [18], 90.3%.

For `O=C1c2c(c(=O)[nH]c3ccccc23)CCN1Cc1ccccc1`, the growth is 127% in assay [1]; 92.4% in assay [2]; 97.4% in assay [19]; 119% in assay [4]; 91.8% in assay [5]; 110% in [7]. Besides, the growth in assay [8] was 100%; in assay [9], 105%; in assay [10] it was 115%; in assay [11], 91.9%; in [13] it was 92.9%; in [20], 155%. Also, the growth in [14] is 98.1%; in assay [16], 121%; in assay [17] it was 119%; in assay [18], 98.6%.

Turning to `Cc1ccc(N=Nc2ccccc2)cc1`, the growth in [1] is 97.6%; in assay [2], 94.8%; in assay [3], 94.8%; in assay [4] it was 95.1%; in [5], 107%; in [6], 96.4%. The growth in assay [7] was 104%; in [8], 99%; in assay [9], 95.5%; in assay [10], 90.3%; in assay [11], 100%; in assay [12], 106%. In addition, the growth is 99.7% in assay [13]; 89.4% in assay [14]; 102% in assay [15]; 105% in assay [16]; 103% in [17]; 102% in assay [18].

For `CC(C)(O)CCl`, the growth in assay [1] was 153%; in [19] it was 106%; in assay [3], 107%; in assay [4] it was 111%; in assay [5] it was 108%; in [6], 103%. Besides, the growth in [7] is 106%; in assay [9], 107%; in assay [10] it was 111%; in [11] it was 113%; in assay [12] it was 102%; in [13], 108%. Moreover, the growth in [20] is 129%; in assay [14] it was 119%; in [16], 114%; in assay [17], 96%; in assay [18], 108%.

For `O=C(O)Cc1ccc(O)c(O)c1`, the growth in assay [1] was 109%; in assay [2], 89.4%; in [19] it was 99.4%; in assay [4], 112%; in assay [5], 108%; in [6], 99.5%. Moreover, the growth in assay [8] is -24.1% (active); in [9], 98.6%; in [11] it was 92.4%; in assay [13], 96.2%; in assay [20], 109%; in [14], 99.3%. Moreover, the growth was 108% in assay [16], 90% in assay [17] and 111% in assay [18].

In the case of `C#CC(C)(O)[C@@H]1C[C@H](CC(=O)O)C1(C)C` (some centres not stated), the growth is 108% in assay [1]; 108% in assay [19]; 87.1% in [3]; 114% in [4]; 110% in assay [5]; 96% in [6]. The growth was 110% in [7]; 137% in assay [8]; 114% in assay [9]; 88.9% in [10]; 109% in assay [11]; 102% in [13]. Besides, the growth is 117% in assay [20]; 116% in [14]; 119% in assay [16]; 105% in assay [17]; 111% in assay [18].

Consider `Fc1ccc(C(c2ccc(F)cc2)C(Cl)Cl)cc1`, for which the growth was 97.1% in assay [1]; 101% in assay [2]; 108% in assay [19]; 110% in assay [4]; 102% in [5]; 96.8% in assay [6]. For the same compound, the growth is 93.7% in [8]; 94.2% in assay [9]; 97.3% in assay [11]; 101% in [12]; 105% in [13]; 105% in assay [20]. For the same compound, the growth in [14] is 106%; in assay [16], 105%; in assay [18], 107%.

Regarding `NS(=O)(=O)c1ccc(Br)cc1`, the growth in assay [1] was 101%; in assay [2], 90.3%; in assay [3] it was 97.1%; in assay [4], 90.4%; in assay [5], 107%; in [6], 95.3%. Moreover, the growth in [7] is 115%; in assay [8], 104%; in assay [9] it was 92.7%; in assay [10], 106%; in assay [11], 108%; in [12], 105%. The growth in assay [13] is 97.6%; in [20] it was 104%; in assay [14], 80.8%; in [15], 100%; in assay [16] it was 114%; in assay [17], 110%. Also, the growth in assay [18] was 97.7%.

With `COc1ccc(Nc2cnc3cc(NS(=O)(=O)c4ccc(C)cc4)ccc3n2)cc1`, the growth in [1] was 65.5%; in [19] it was 85.9%; in assay [3] it was 59.3%; in assay [4], 94.7%; in assay [5], 90.3%; in assay [6], 61.5%. Moreover, the growth in assay [7] was 77.9%; in assay [8], 90%; in assay [9], 57.5%; in [10], 30%; in assay [11], 106%; in [12], 82.1%. In addition, the growth was 95.9% in assay [13]; 88% in assay [14]; 65.5% in [15]; 79.8% in assay [16]; 82.7% in assay [17]; 73.1% in assay [18].

Take `COc1ccc2c(c1)C(=O)/C(=C/c1ccc([N+](=O)[O-])o1)O2`: the growth in [1] was -68.7% (active); in assay [19], -30.4% (active); in assay [3], -91.9% (active); in [4], -93.1% (active); in assay [5], -80.9% (active); in assay [6], -69.8% (active). Further, the growth is -50.5% (active) in [7]; 3.49% (active) in [8]; -37.2% (active) in assay [9]; 2.34% (active) in assay [10]; -3.06% (active) in assay [11]; -71.6% (active) in assay [12]. Also, the growth in [13] is -52.2% (active); in assay [20], -87% (active); in [14] it was 48.7%; in assay [15] it was -66.3% (active); in assay [16], -84.5% (active); in assay [17], 17.8%. Moreover, the growth in [18] is 13.4%.

For `CCOc1ccccc1/C=N/N1CCCCCC1`, the growth in assay [1] is 113%; in assay [2], 96.7%; in assay [4], 104%; in [5], 104%; in [6] it was 85.7%; in assay [8] it was 100%. The growth is 97.7% in [9]; 89.3% in assay [10]; 110% in assay [11]; 103% in assay [12]; 107% in assay [13]; 95.9% in [14]. The growth is 97.1% in assay [16], 96% in assay [17] and 100% in assay [18].

In the case of `O=C1/C(=C/c2ccc3c(c2)OCO3)SC(=S)N1C1c2ccccc2Oc2ccccc21`, the growth was 115% in assay [1]; 96.8% in [2]; 74.2% in [3]; 101% in [4]; 91.2% in assay [5]; 92.8% in assay [6]. Also, the growth in assay [7] was 101%; in assay [8], 86.7%; in assay [9], 96.5%; in assay [10], 84.1%; in assay [11], 106%; in assay [12] it was 98.9%. Further, the growth in [13] was 96.5%; in assay [20], 102%; in [14], 107%; in assay [15], 90.6%; in [16], 98.1%; in [17], 90.9%. The growth in assay [18] was 95.4%.
